From the supplement of paper PMC6555819 come the findings set out here.

Common to all, as to assay: PBM binding z-score (relative to random genomic background probes); higher = stronger binding; sequences stand for … in GC…GCGATTGACAGCGTAGAATGAAGG
Assay [1] deals with RARb homodimer (NR concentration 270 nM). The essentials: (§1)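 Custom Agilent 4×180K protein-binding microarrays carried double-stranded probes. Their 34-nt variable regions held direct-repeat seeds, single-nucleotide variants, half-site ablations and random human genomic background sequences. Arrays were incubated 1 h with ligand-free nuclear receptor dimers in PBS pH 7.4, 2% milk, 0.02% Triton X-100, 1 mM DTT, 0.2 mg/mL BSA and 0.4 mg/ml salmon testes DNA. Antibodies against each partner (one per run) detected binding, and scanned fluorescence was regression-normalized. Binding z-scores use random background probes as reference.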

The test system of assay [2] is RARg:RXRa (NR concentration 270 nM, RXRa partner concentration 90 nM). The method, boiled down:
as §1

The subject of assay [3] is RARg homodimer (NR concentration 270 nM). The essentials:
as §1

Assay [4] has as its system RXRa DBDmut IVT, anti-RXR (DBD mutation: RXRa K156A/R161A, NR concentration 90 nM). The essentials: as §1
Assay [5] has as its system RXRa homodimer (NR concentration 180 nM). The essentials: as §1
Assay [6] relates to THRa:RXRa (NR concentration 90 nM, RXRa partner concentration 90 nM). The essentials: as §1
Assay [7] concerns THRa homodimer (NR concentration 90 nM). The method, boiled down: as §1
Assay [8] relates to VDR homodimer (NR concentration 270 nM). The method, boiled down:
as §1

In the case of TCTATTAGTTAATTAGGGCAACCGAAACAGCGGA, the PBM binding z-score was 0.756 in assay [1]; 0.526 in assay [2]; 0.551 in assay [3]; 1.16 in assay [4]; 0.875 in assay [5]; 1.05 in assay [6]. Also, the results for the PBM binding z-score in assay [7] and in assay [8] were 0.627 and 0.625, respectively.

Regarding AATACAGGGTCACTAGGCCAGGGTAGGTACGAAT, the PBM binding z-score in assay [1] turned out to be 3.44; in assay [2] it was 4.88; in assay [3] it was 4.64; in assay [4], 2.33; in assay [5] it was 5.25; in assay [6], 3.41. Also, the PBM binding z-score in assay [7] was determined as 1.34; in assay [8] it was 2.71.

Turning to ATAGGTAGGTTATCGGGTCATTCAGTTTGCGCAT, the PBM binding z-score came out at 3.33 in assay [1]; 3.46 in assay [2]; 2.72 in assay [3]; 1.53 in assay [4]; 3.29 in assay [5]; 3.41 in assay [6]. Further, the PBM binding z-score in assay [7] stood at 3.2; in assay [8], 4.02.

Turning to AATACAGGGTCACTAGGCCAGATTAGGTACGAAT, the PBM binding z-score in assay [1] amounted to 3.44; in assay [2], 5.37; in assay [3] it was 4.96; in assay [4] it was 3.03; in assay [5] it was 5.9; in assay [6], 3.57. The PBM binding z-score in assay [7] was determined as 1.46; in assay [8], 2.83.

For the sequence GCTTGTAGGTCAAGGTTAAGAAAGACTAAGCTAA, the PBM binding z-score turned out to be 3.22 in assay [1]; 4.98 in assay [2]; 5.18 in assay [3]; 1.26 in assay [4]; 4.8 in assay [5]; 2.91 in assay [6]. Moreover, the PBM binding z-score was 0.735 in assay [7] and 0.622 in assay [8].

Regarding TCTTTTAGATCAACAGGAGGTTAAGAAAGATCGA, the PBM binding z-score in assay [1] amounted to 0.623; in assay [2], 1.24; in assay [3] it was 0.914; in assay [4], 1.31; in assay [5], 1.48; in assay [6], 1.08. Moreover, the PBM binding z-score in assay [7] is -0.0396; in assay [8] it was -0.0983.

For CCTATTTGGTCAAGGTCACACACGCTATAGGTAC, the PBM binding z-score amounted to 4.51 in assay [1]; 4.63 in assay [2]; 4.57 in assay [3]; 2.35 in assay [4]; 4.55 in assay [5]; 4.2 in assay [6]. Also, the PBM binding z-score in assay [7] came out at 4.49; in assay [8], 3.03.

CAAACTAGGTCACCGGAAGGTCAAATTCCGCATG: the PBM binding z-score is 5.55 in assay [1]; 8.17 in assay [2]; 7.31 in assay [3]; 2.13 in assay [4]; 6.55 in assay [5]; 4.58 in assay [6]. Also, the PBM binding z-score turned out to be 3.11 in assay [7] and 2.93 in assay [8].

As to CCTTACGGGTCACCCCAGGTTATAGCATCGGAGT, the PBM binding z-score in assay [1] worked out at 3.53; in assay [2] it was 5.05; in assay [3], 4.77; in assay [4], 0.177; in assay [5], 5.34; in assay [6] it was 5.16. The PBM binding z-score in assay [7] came to 1.21; in assay [8] it was 1.41.

As to CCTTACGGGTCACGAGGTTATACCACGACGAGCG, the PBM binding z-score came to 3.83 in assay [1]; 6.22 in assay [2]; 5.35 in assay [3]; 1.77 in assay [4]; 7.21 in assay [5]; 3.84 in assay [6]. For the same sequence, the PBM binding z-score was 1.13 in assay [7] and 2.24 in assay [8].

In the case of TCGAGTAGGTTAGTCGGGGCCTTCAGCCAACATA, the PBM binding z-score in assay [1] is -0.149; in assay [2], -0.47; in assay [3] it was -0.571; in assay [4], 0.14; in assay [5] it was -0.278; in assay [6], 1.57. Further, the PBM binding z-score is -0.433 in assay [7] and -0.455 in assay [8].

On to ATCTCGAGGTAAAGATAGTTCAGTGAATGCAAAT, for which the PBM binding z-score in assay [1] is 0.904; in assay [2], 0.819; in assay [3] it was 0.829; in assay [4], -0.272; in assay [5] it was 0.518; in assay [6] it was 1.5. The PBM binding z-score in assay [7] was -0.16; in assay [8] it was 0.272.

CCGACTGGGGCAAAGTTACCATAACGCACAGCCA: the PBM binding z-score in assay [1] is -0.231; in assay [2] it was 0.149; in assay [3] it was 0.374; in assay [4], 0.41; in assay [5], 0.344; in assay [6], -0.336. For the same sequence, the PBM binding z-score is -0.499 in assay [7] and -0.275 in assay [8].

As for AGAATGAGGTTACCAAAGATCAGGGCAACGCTTG, the PBM binding z-score in assay [1] turned out to be 1.97; in assay [2], 2.24; in assay [3], 1.97; in assay [4], 1.14; in assay [5], 2.77; in assay [6], 3.16. In addition, the PBM binding z-score stood at 1.2 in assay [7] and 0.728 in assay [8].
